In all, about 5,500 compounds went through this assay and about 2,000 (36%) were called active. Not shown: some 18% with an inconclusive outcome. Rule as the data show it: active = normalized growth mostly below about 0.91 (no sharp cut-off); inconclusive = no clear call, values can overlap the other calls; inactive = mostly above about 0.92. The list shows a part of the results.
Assay: chemical genetic growth profiling, strain panel (AID 1159580);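 also: tested at 20 µM; growth read once vehicle control cultures reached saturation at 30 °C; 1 = growth at the plate median or of vehicle wells; lower values mean less growth of the strain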
Conditions: S. cerevisiae deletion strains, growth OD

Measured: normalized growth

O=C1CC(CSc2ccc(Cl)cc2)=NN1
inactive: locus YAL013W, strain DEP1, stronger effect = lower value 0.957 | locus YCL061C, strain MRC1, stronger effect = lower value 0.95 | locus YDL101C, strain DUN1, stronger effect = lower value 1.02 | locus YDR150W, strain NUM1, stronger effect = lower value 0.968 | locus YGR078C, strain PAC10, stronger effect = lower value 0.963 | locus YHR030C, strain SLT2, stronger effect = lower value 0.752 | locus YJR043C, strain POL32, stronger effect = lower value 0.982 | locus YJR075W, strain HOC1, stronger effect = lower value 0.936 | locus YLR039C, strain RIC1, stronger effect = lower value 1.02 | locus YLR058C, strain SHM2 (second series), stronger effect = lower value 0.949 | locus YLR262C, strain YPT6, stronger effect = lower value 0.987 | locus YMR263W, strain SAP30, stronger effect = lower value 0.978 | locus YNL153C, strain GIM3, stronger effect = lower value 0.965 | locus YPL055C, strain LGE1, stronger effect = lower value 0.89
active: locus YBR229C, strain ROT2, stronger effect = lower value 0.911 | locus YEL061C, strain CIN8, stronger effect = lower value 0.832 | locus YHR087W, strain rtc3, stronger effect = lower value 0.837 | locus YJL187C, strain SWE1, stronger effect = lower value 0.908 | locus YLR085C, strain ARP6, stronger effect = lower value 0.659 | locus YML094W, strain GIM5, stronger effect = lower value 0.857 | locus YMR219W, strain ESC1, stronger effect = lower value 0.918 | locus YNL298W, strain CLA4 (second series), stronger effect = lower value 0.789 | locus YNL322C, strain KRE1, stronger effect = lower value 0.938 | locus YNR030W, strain Alg12, stronger effect = lower value 0.844 | locus YPL241C, strain CIN2, stronger effect = lower value 0.83 | locus YPR135W, strain CTF4, stronger effect = lower value 0.639

Source: PubChem BioAssay AID1159580 (chemical genetic matrix, 2015)
